Source: PubChem (several laboratories)
AddAB inh: growth inhibition of E. coli expressing H. pylori AddAB, primary screen, AddAB inhibitor project, absorbance | inhibition, % at 11.9 µM | 0.29% of 330,000 active | AID 435030, 2010; in the data active means inhibition above about 12%;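 further: 0% = vehicle wells of infected cells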
E coli growth-1: E. coli V3065 growth inhibition, primary screen, counter-screen for AddAB inhibitor project, absorbance, OD600; 18 h; inhibition, % at 11.9 µM; 0.27% of 330,000 active;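 active means inhibition above the campaign's mean inhibition across all tested compounds plus 3 SD, cut at about 9.9% in these data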;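 further: uninfected addAB+ strain grown without phage in ampicillin broth; 0% = DMSO wells and 100% = ciprofloxacin 0.95 µg/ml wells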
Tat export inh: E. coli Tat export inhibitors, primary screen, MC4100, TorA-mCherry reporter, fluorescence, single point. AID 488895, 2010. inhibition, % at 10 µM. 0.036% of 340,000 active;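 active means mean replicate inhibition at least 50% and at least half of replicates individually reaching 50%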;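 further: exported cargo escapes ClpAP degradation while cytoplasmic cargo is degraded and loses fluorescence; 0% = median of neutral control wells and 100% = median of NaSCN control wells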
phage Ecoli inh: growth loss of phage-infected E. coli, primary screen, RecBCD inhibitor project, absorbance, with phage, HTS. inhibition, % at 11.9 µM. 0.26% of 360,000 active; in the data active means inhibition above about 11%
E coli growth-2: E. coli growth inhibition, primary screen, OD600; OD600 absorbance (test concentration not listed); 0.21% of 330,000 active; Escherichia coli growth, 23 h; stronger effect = lower value;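 active means OD600 absorbance below the run mean of sample wells minus 3.6 SD, in any replicate, cut at about 0.56 in these data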
AddAB conf: growth loss of phage-infected E. coli expressing H. pylori AddAB, confirmation, AddAB inhibitor project, absorbance, E. coli V3065, T4 phage, triplicate. shares compounds with AddAB inh. OD; T4 phage with gene 2 nonsense mutations. inhibition, % at 11.9 µM. 64% of 880 active;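 active means mean inhibition above a set limit taken from the earlier primary screen, cut at about 13% in these data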;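 further: higher means less bacterial growth since AddAB block lets phage replicate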
RecBCD counter: growth loss of RecBCD+ E. coli with mutant T4 phage, counter-screen for AddAB inhibitor project, absorbance, V66 E. coli; shares compounds with AddAB inh; 73% of 880 active; inhibition, % at 11.9 µM; OD growth;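 active means mean inhibition above the mean of solvent-only control wells plus 3 SD, cut at about 4% in these data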;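 further: optical density read after an 18 h incubation at 37 °C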
Bact viability: bacterial viability inhibition counter-screen, confirmation, counter-screen for AddAB inhibitor project, absorbance. shares compounds with AddAB inh. absorbance (AddAB counterscreen). inhibition, % at 11.9 µM. 35% of 880 active; in the data active means inhibition above about 25%
RecBCD conf: growth loss of phage-infected RecBCD+ E. coli, confirmation, RecBCD inhibitor project, absorbance, E. coli V66, T4 gene 2 phage; E. coli V66 + T4 2- phage, growth OD; shares compounds with phage Ecoli inh; 45% of 890 active; AID 651982, 2013; inhibition, % at 11.9 µM;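 active means mean inhibition over triplicates exceeding the hit threshold derived in the original primary screen, cut at about 11% in these data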
Ecoli viability: E. coli viability inhibition, counter-screen for RecBCD inhibitor project, absorbance, high throughput; shares compounds with phage Ecoli inh; absorbance (OD) growth; inhibition, % at 11.9 µM; 29% of 890 active; in the data active means inhibition above about 20%;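 further: E. coli strain V66 grown with compound alone and no phage infection; 0% = bacteria with DMSO vehicle only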
AddAB counter: growth loss of phage-infected AddAB-carrying E. coli, confirmation, counter-screen for RecBCD inhibitor project, absorbance, E. coli V3065, T4 phage; shares compounds with phage Ecoli inh; E. coli expressing H. pylori AddAB + T4 phage, OD growth; gene 2 mutant T4, recBCD-deleted host; inhibition, % at 11.9 µM; 45% of 890 active; AID 651984, 2013;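 active means mean inhibition above the solvent-only control wells' mean plus 3 SD, cut at about 22% in these data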;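 further: higher means less bacterial growth from phage killing when AddAB is blocked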
* hit, by the source's call; i = inactive; · = no result given; ! = a repeat was not active. In the library only some 0.5% were active in any assay of this set; here they are far more common.

SMILES | AddAB inh | E coli growth-1 | Tat export inh | phage Ecoli inh | E coli growth-2 | AddAB conf | RecBCD counter | Bact viability | RecBCD conf | Ecoli viability | AddAB counter
CCCCSC(=S)NC1CCS(=O)(=O)C1 (stereo unspecified) | -2 | -3 | -8 | 4 | 0.66 | · | · | · | · | · | ·
Oc1cc(-c2ccncc2)cc2cccnc12 | 2 | 0 | -1 | 3 | 0.68 | · | · | · | · | · | ·
CC(C)(C)N1C(=O)C2C(c3ccc(Br)cc3)N3C(=O)N(c4cccc(Cl)c4)C(=O)[C@@]3(Cc3ccccc3)C2C1=O (stereo partly specified) | · | · | · | · | 0.72 | · | · | · | · | · | ·
CCCS(=O)(=O)c1c(S(=O)(=O)CCC)c2c(C)cccn2c1C(N)=O | 3 | 2 | 2 | 2 | 0.7 | · | · | · | · | · | ·
Oc1ccc2ccccc2c1N=Nc1ccccn1 | 26* | 31* | 4 | 27* | 0.74 | 27* | 25* | 25 | 23* | 27* | 30*
CC(C)C[C@@H]1CN=C(N)N1C[C@@H]1CCCN1C[C@H](C)N1C[C@@H](Cc2ccccc2)N(CCc2ccc(Cl)c(Cl)c2)C1=N | 1 | 0 | 18 | · | · | · | · | · | · | · | ·
COc1ccc(CC2CN3C(=NCC3Cc3ccc(O)cc3)N2CCNC(=O)c2ccc(C)c(Br)c2)cc1 (stereo unspecified) | · | · | · | · | 0.67 | · | · | · | · | · | ·
CC(=NNC(=O)c1nnn(-c2nonc2N)c1-c1cccs1)c1cccc(O)c1 | · | · | · | · | 0.71 | · | · | · | · | · | ·
CCOc1ccc(NC(=O)Cn2cc(C(=O)c3ccco3)c3ccccc32)cc1 | 13* | 14* | 2 | 12* | 0.63 | 10 | 9.7* | 12 | 7 | 11 | 5
COC(=O)c1cc(=O)n(CCc2ccc(OC)cc2)c(=Nc2ccc(F)c(Cl)c2)s1 | 0 | -2 | 0 | 2 | 0.81 | · | · | · | · | · | ·
O=C(NC(=S)NNC(=O)c1cnccn1)c1ccc(Cl)cc1 | -3 | -2 | -2 | -1 | 0.55 | · | · | · | · | · | ·
C/C(=N\N=C1\NC(=O)C(CC(=O)O)S1)c1ccccn1 (stereo unspecified) | 19* | 17* | · | 26* | · | 26* | 22* | 24 | 22* | 25* | 28*
O=C(NNC(=O)c1cc(Br)ccc1Cl)c1csc(N2CCOCC2)n1 | 3 | -3 | 5 | -1 | 0.73 | · | · | · | · | · | ·
CCn1cc(C(=O)O)c(=O)c2cnc(N3CCN(C(=S)Nc4ccccc4Cl)CC3)nc21 | 97* | 84* | -6 | 0 | 0.54 | 98* | 0 | 32* | · | · | ·
CCn1cc(C(=O)NCCCO)c(=O)c2cc(F)c(N3CCN(C)CC3)cc21 | 99* | 99* | 94* | 100* | 0.071* | 100* | 99* | 100* | 99* | 100* | 98*
Cc1nc(N)nc(N)c1/C=C/C(C)(C)c1ccc(Cl)cc1 | · | · | 23 | 100* | 0.069* | · | · | · | 82* | 89* | 100*
Nc1ncn([C@@H]2O[C@H](CO)[C@@H](O)[C@H]2O)c(=O)n1 | 96* | 93* | -2 | 62* | · | 91* | 29* | 94* | 48* | 56* | 103*
FC(F)Oc1ccccc1C=NNc1nc2ccccc2o1 | · | · | · | · | 0.65 | · | · | · | · | · | ·
Nc1nc(=S)c2ncn(C3OC(CO)C(O)C3O)c2[nH]1 (stereo unspecified) | 25* | 30* | -12 | 17* | 0.52 | 74* | 27* | 54* | 32* | 38* | 55*
COc1ccc(NC(=O)CSc2ccc(-c3cccnc3)nn2)cc1 | 5 | 0 | 1 | 4 | 0.64 | · | · | · | · | · | ·
COc1ccc(N(CC(=O)Nc2cccc(C)c2C)S(=O)(=O)c2c(C)n[nH]c2C)cc1 | 5 | 2 | 3 | 3 | 0.72 | · | · | · | · | · | ·
CCN1/C(=C/C(C)=C/c2sc3ccccc3[n+]2CC)Sc2ccccc21 | 33* | 38* | i | 14*! | 0.21* | 55* | 20* | 58* | 23* | 25* | 68*
COc1ccc(NC(=O)c2ccc([N+](=O)[O-])o2)cc1 | 58* | 80* | -12 | 19* | 0.47* | 100* | 17* | 46* | 15* | 18 | 100*
O=C(Nc1cccnc1)c1ccc([N+](=O)[O-])o1 | 97* | 96* | -37 | 20* | 0.41* | 98* | 20* | 91* | 13* | 17 | 101*
O=C1c2ccccc2NC(c2ccc(-c3cccc(F)c3)o2)N1O (stereo unspecified) | 9 | 9 | 3 | 12* | 0.66 | · | · | · | 3 | 4 | 4
SMILES | AddAB inh | E coli growth-1 | Tat export inh | phage Ecoli inh | E coli growth-2 | AddAB conf | RecBCD counter | Bact viability | RecBCD conf | Ecoli viability | AddAB counter
COc1ccc(NC(=O)CSc2nnc(-c3ccc(F)cc3)o2)cn1 | 21* | 9 | -76 | 24* | 0.59 | 29* | 17* | 20 | 21* | 21* | 39*
Nc1c(S(=O)(=O)c2ccccc2)c2nc3ccccc3nc2n1N=Cc1cccc(O)c1 | · | · | · | · | 0.76 | · | · | · | · | · | ·
CC(C)c1ccc2c(c1)CC[C@H]1[C@](C)(CN)CCC[C@]21C | · | · | 3 | 4 | · | · | · | · | · | · | ·
CCn1cc(C(=O)O)c(=O)c2cc(F)c(N3CCNCC3)nc21 | · | · | 62* | 102* | 0.059* | · | · | · | 102* | 103* | 102*
Cc1cc([N+](=O)[O-])nn1Cc1ccc(C(=O)N/N=C/c2ccc(O)cc2O)cc1 | 19* | 20* | -2 | 17* | · | 23* | 19* | 13 | 5 | 7 | 10
CC(=NNC(=S)NCc1ccccc1)c1ccc(Cl)cc1 | · | · | · | · | 0.71 | · | · | · | · | · | ·
COc1ccc(NC(=O)CSc2nnc(Cc3cccn3C)n2-c2ccc(OC)cc2)cc1 | 3 | 0 | 4 | 2 | 0.72 | · | · | · | · | · | ·
COc1ccc(S(=O)(=O)N(Cc2ccc(OC)c(OC)c2)Cc2ccco2)cc1 | 2 | 1 | -1 | 3 | 0.77 | · | · | · | · | · | ·
COc1ccccc1/C=C/C=c1sc2nc(=O)c(Cc3ccccc3)nn2c1=O | · | · | · | · | 0.72 | · | · | · | · | · | ·
